# CBX7 inh: blocks human CBX7 binding to H3K27me3 peptide. AID 1224903. AlphaScreen His6-CBX7 / biotin-H3K27me3 peptide binding; stronger effect = lower value. 1.1% of 66,000 active. normalised signal (fraction of DMSO) (no concentration beside the values). O95931; in the data active = normalised signal below about 0.5
# Target sequence (O95931 whole entry, looked up): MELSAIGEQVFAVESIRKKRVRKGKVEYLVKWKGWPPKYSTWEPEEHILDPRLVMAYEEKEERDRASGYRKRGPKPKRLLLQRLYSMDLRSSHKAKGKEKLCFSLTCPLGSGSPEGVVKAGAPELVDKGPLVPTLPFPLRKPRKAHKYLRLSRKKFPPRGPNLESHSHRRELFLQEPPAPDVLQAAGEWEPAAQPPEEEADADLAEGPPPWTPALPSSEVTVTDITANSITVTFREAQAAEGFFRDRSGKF
# * = called active by the depositor; ! = repeats disagree. Only a selection was taken, and hits are over-represented in it overall.
SMILES,CBX7 inh
CCOCCCNC(=O)c1ccc2c(c1)ncn2-c1ccc(OC)cc1,0.872
CCCCCCC(=O)Nc1c2c(nc3c1CCC3)CCCC2,0.909
COc1ccc(NC2c3ccccc3C(=O)N2c2ccc(C)cn2)cc1OC (stereo unspecified),0.94
CN(C1CCCCC1)S(=O)(=O)c1ccc(C(=O)Nc2ccc(-c3nc4ccccc4[nH]3)cc2)cc1,1
O=S(=O)(NCC1COc2ccccc2O1)c1ccc(OC(F)(F)F)cc1 (stereo unspecified),1.06
Cc1cccc(CN2C(=O)CSc3ccc(C(=O)NCc4ccccc4Cl)cc32)c1,1
Cc1cc2ncn(CC(O)COc3ccc(C(C)C)cc3)c2cc1C (stereo unspecified),0.713
COCCNC(=O)c1ccc2c(c1)nc(C)n2-c1ccc(F)cc1F,0.971
CC1CCCCN1C(=O)c1ccc2c(c1)N(Cc1ccccc1)C(=O)c1ccccc1S2(=O)=O (stereo unspecified),1.08
Cc1ccc(C2C(=O)N(C3CCC(C)CC3)CC(=O)N2CCc2ccccc2Cl)cc1 (stereo unspecified),1.07
CC(=O)N1CCN(CC(O)COc2ccc(Br)cc2)CC1 (stereo unspecified),0.464*
Cc1ccc(Nc2c(-c3ccc(Cl)cc3)nc3nc[nH]n23)cc1,0.762
COc1ccc(OC)c(S(=O)(=O)NCCc2c(C)[nH]c3ccc(OC(F)(F)F)cc23)c1,0.616
CC(C)c1ccc(Cn2c(C3CC(=O)N(c4ccccc4)C3)nc3ccccc32)cc1 (stereo unspecified),0.832
CCCCCCOc1ccc(N2C(=O)CC(N3CCN(C/C=C/c4ccccc4)CC3)C2=O)cc1 (stereo unspecified),1.21
Fc1ccc(Nc2c(-c3ccccn3)nc3ccccn23)cc1,0.0587*
CN1CCN(C(=O)Cn2nc(-c3ccc(Cl)cc3)ccc2=O)CC1,1.03
COCc1nnc(NC(=O)c2ccc(S(=O)(=O)N3CCOCC3)cc2)o1,0.691
CC(C)CN(CC(C)C)S(=O)(=O)c1ccc(C(=O)Nc2nnc(-c3cccs3)o2)cc1,0.963
COc1ccc(CNc2ccc3c(c2)ncn3C2CCCCC2)cc1OC,0.783
CCCCN(C)S(=O)(=O)c1ccc(C(=O)Nc2nnc(C3CC3)o2)cc1,0.034*
Cc1ccn2c(-c3csc(Nc4ccccc4Cl)n3)c(C)nc2c1,0.83
CCCCN(C)S(=O)(=O)c1ccc(C(=O)Nc2nnc(-c3ccc(Cl)s3)o2)cc1,0.982
CCCC1=Nc2cc(C(=O)N3CCN(Cc4ccc5c(c4)OCO5)CC3)ccc2Sc2ccccc21,0.71
O=C(Nc1nnc(-c2ccccc2)o1)c1ccc(Cl)c(Cl)c1,0.793
SMILES,CBX7 inh
CCCCN(CCCC)S(=O)(=O)c1ccc(C(=O)Nc2nnc(CC)o2)cc1,0.0506*
O=C(NCc1ccc(F)cc1)C1CCC(=O)N1C1CCCC1 (stereo unspecified),1.02
COc1ccc(-c2nnc(NC(=O)c3ccc(S(=O)(=O)N(C)C4CCCCC4)cc3)o2)cc1,0.924
COc1ccc2c(c1)c(CC(=O)NC1CC1)c(C)n2C(=O)c1ccc(Cl)cc1,0.894
COc1ccc(-c2nnc(NC(=O)c3ccc(S(=O)(=O)N4CC(C)CC(C)C4)cc3)o2)c(OC)c1 (stereo unspecified),0.97
O=C(CSc1nccn1-c1ccc(Cl)cc1)Nc1ccccc1,0.948
CCCCN(CCCC)CCNC(=O)CN1C(=O)CC(C)(C)Sc2ccccc21,1.05
O=C(O)c1c[nH]c2ccc(S(=O)(=O)NCc3ccc4c(c3)OCO4)cc2c1=O,0.477*
CCOCCCN1C(=O)CN(C2CCCCCC2)C(=O)C1c1ccc(C)cc1 (stereo unspecified),0.99
CCOCCCNC(=O)c1ccc2c(c1)nc(C)n2-c1cc(Cl)ccc1OC,1.04
Cc1cc(OCC(O)CN2CCC(C)CC2)ccc1Cl (stereo unspecified),1.07
c1ccc2[nH]c(-c3c[nH]c4ccccc34)nc2c1,0.86
CC1CN(S(=O)(=O)c2ccc(C(=O)Nc3nnc(-c4ccc(F)cc4)o3)cc2)CC(C)O1 (stereo unspecified),0.0116*
Cc1ccc2c(c1)C(c1ccccc1)N(C(=O)COc1ccc(Cl)cc1)CC(=O)N2 (stereo unspecified),0.896
CCc1ccccc1NC(=O)C1CCCN(S(=O)(=O)c2cccc3cccnc23)C1 (stereo unspecified),0.777
CCOc1ccc(N2C(=O)CC(NCCc3ccc(OC)c(OC)c3)C2=O)cc1 (stereo unspecified),1.26
Cc1ccc(-c2nn(C)c(=O)c3ccccc23)cc1S(=O)(=O)NC1CCCCC1,1
COc1ccccc1Nc1nc(-c2ccncc2)nc2ccccc12,0.329*
COc1ccc(OC)c(Nc2nc3nonc3nc2Nc2cccc(Cl)c2)c1,1.01
CCN(CC)S(=O)(=O)c1ccc(C(=O)Nc2nnc(C)o2)cc1,0.0844*
O=C(CSc1nnc(-c2cccnc2)o1)Nc1ccc(Cl)c(Cl)c1,0.469*
COc1ccc(-c2nc(-c3ccccc3)c(-c3ccc(Cl)cc3)[nH]2)c(OC)c1,0.749
COc1cccc(CNc2ccc3c(c2)ncn3C(C)(C)C)c1OC,0.639
CCCOc1ccccc1C1CC(=O)Nc2cc(OCC)c(OCC)cc21 (stereo unspecified),1.03
CC(=O)Nc1nc(C)c(-c2csc(Nc3ccc(N)cc3)n2)s1,0.469*
SMILES,CBX7 inh
Cc1ccc(-c2csc(Nc3ccccc3Cl)n2)cc1,1.04
COc1ccc(CN2CC(C(=O)NCc3ccccn3)CC2=O)cc1 (stereo unspecified),0.367*
Cc1ccc(NC(=O)CN(c2ccc(C(C)C)cc2)S(=O)(=O)c2c(C)nn(C)c2C)cc1Cl,1
COC(=O)c1c[nH]n2c(NC3CCCCCC3)c(-c3ccc(OC)cc3)nc12,0.339*
CN(C)c1ccc(-c2nc3cc(NC(=O)c4cccc5ccccc45)ccc3o2)cc1,1.07
COC(=O)c1c[nH]n2c(NC3CCCC3)c(-c3cccc(C)c3)nc12,0.667
CCN(CC)c1ccc(NC(=O)C2CCN(c3nc4ccccc4[nH]3)CC2)c(C)c1,0.746
COc1ccc(-c2nnc(NC(=O)c3ccc(S(=O)(=O)N4CCC(C)CC4)cc3)o2)c(OC)c1,0.915
CC1CCCCN1S(=O)(=O)c1ccc(C(=O)Nc2nc(-c3ccncc3)cs2)cc1 (stereo unspecified),1.04
CCOC(=O)c1cnc2ccc(C)cc2c1Nc1ccc(N2CCOCC2)cc1,0.893
Cc1ccc(NC(=O)Nc2ccc(Cl)cc2)nc1,0.645
COC(=O)c1c[nH]n2c(NC3CCC(C)CC3)c(-c3ccc(C)cc3)nc12 (stereo unspecified),0.23*
COc1ccc(CN(C(=O)c2ccc(F)cc2)C2CCS(=O)(=O)C2)cc1 (stereo unspecified),1.04
OC(COc1ccccc1Cl)Cn1cnc2ccccc21 (stereo unspecified),0.245*
COc1ccccc1-c1c(C)nn2c(Cl)cc(C)nc12,0.973
Cn1c2ccccc2c2c(C(=O)NCCN3CCOCC3)cn(C3CCCC3)c(=O)c21,0.954
COCc1nnc(NC(=O)c2ccc(S(=O)(=O)N3CC(C)CC(C)C3)cc2)o1 (stereo unspecified),0.821
COC(=O)C(C)C1Sc2ccccc2N(Cc2ccc(F)cc2Cl)C1=O (stereo unspecified),1.05
COc1ccc(Cl)cc1NC(=O)CC1Oc2ccccc2NC1=O (stereo unspecified),1.16
CCCCNC(=O)CC(C(=O)N1CCc2ccccc21)n1ccnc1 (stereo unspecified),1
Cn1c2ccccc2c2c(C(=O)N3CCN(Cc4ccccc4)CC3)cn(C3CCCC3)c(=O)c21,0.962
CCOC(=O)c1cnc2cc(Cl)c(OC)cc2c1Nc1cc(OC)ccc1OC,1.1
CCn1c(=O)c(C(=O)NC(C)c2ccccc2)c(O)c2ccccc21 (stereo unspecified),1.4
COC(=O)c1c[nH]n2c(NC3CCCC3)c(-c3ccc(F)cc3)nc12,0.282*
